This note sets out measurements from PubChem BioAssay (NCI).

Among the test systems are HCT-15 colon; HT29 colon; SNB-75 CNS; SNB-19 CNS; U251 CNS; SK-MEL-5 melanoma; UACC-62 melanoma; LOX IMVI melanoma; SK-MEL-28 melanoma; SK-MEL-2 melanoma; EKVX NSCLC; SN12C renal; UO-31 renal; TK-10 renal; ACHN renal; CAKI-1 renal; A498 renal; CCRF-CEM leukemia; MOLT-4 leukemia; PC-3 prostate.
Common to all, as to assay: NCI-60 one-dose screen, 48 h (100 = growth as untreated, 0 = no growth, -100 = all killed)
Holding throughout (conditions): 10 µM unless noted

Compounds without any hit were thinned out: in the full panel of roughly 83,000, 20% have a hit.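 Treatment: one concentration, 48 hours, 96-well format. Scoring: percent growth, with anything below 10 considered active.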 Unmarked numbers belong to inactive results. Activity calls are given as the source filed them.

On to `CN(C)S(=O)(=O)n1cnc([C@@H]2[C@@H]3C(=O)OC[C@@H]3C[C@]23N=CN(Cc2ccccc2)C3=O)c1`, for which the growth in the assay on HCT-15 colon is 98.4%; with HT29 colon it was 89.7%; in the assay on SNB-75 CNS, 67.5%; in the assay on SNB-19 CNS, 98.2%; in the assay on U251 CNS, 107%; in the assay with SK-MEL-5 melanoma it was 102%. Besides, the growth was 106% in the assay with UACC-62 melanoma; 101% in the assay on LOX IMVI melanoma; 108% in the assay with SK-MEL-28 melanoma; 176% in the assay with SK-MEL-2 melanoma; 111% in the assay on EKVX NSCLC; 104% with SN12C renal. In addition, the growth is 92.1% with UO-31 renal; 112% in the assay with TK-10 renal; 102% with ACHN renal; 97.3% in the assay on CAKI-1 renal; 99.5% in the assay with A498 renal; 125% in the assay on CCRF-CEM leukemia. In addition, the growth in the assay on MOLT-4 leukemia was 20.7%.
Take `C=C1C(=O)O[C@H]2[C@H]1CC/C(COC(=O)/C=C\C(=O)NCc1ccc(Cn3c(=O)sn(-c4ccc(Cl)cc4)c3=O)cc1)=C\CC[C@@]1(C)O[C@@H]21`: the growth in the assay with HCT-15 colon was -33.8% (active); with HT29 colon it was -28.3% (active); in the assay on SNB-75 CNS, -83.5% (active); in the assay on SNB-19 CNS, -8.33% (active); in the assay with U251 CNS it was -78.3% (active); in the assay with PC-3 prostate, -64.1% (active). The growth was -97.6% (active) in the assay on UACC-62 melanoma; -84.9% (active) with LOX IMVI melanoma; -93.5% (active) in the assay on SK-MEL-28 melanoma; -64.7% (active) in the assay with SK-MEL-2 melanoma; -74.8% (active) in the assay with EKVX NSCLC; -96.1% (active) in the assay on SN12C renal. Also, the growth with UO-31 renal is -100% (active); in the assay with TK-10 renal it was -85.1% (active); with ACHN renal, -100% (active); in the assay on CAKI-1 renal, -69.9% (active); in the assay with A498 renal, -15.8% (active); with MOLT-4 leukemia, -36.7% (active).
In the case of `CCCCOc1nc2ccc(Cl)cc2cc1/C=C/C(=O)/C=C1/CC(c2cc3cc(Cl)ccc3nc2OCCCC)Nc2ccccc2N1` (centres undefined), the growth with HCT-15 colon was 94.1%; in the assay with HT29 colon, 101%; in the assay on SNB-75 CNS, 86.2%; in the assay on SNB-19 CNS, 99.1%; in the assay on U251 CNS it was 96.4%; in the assay on PC-3 prostate it was 91.6%. For the same compound, the growth in the assay on UACC-62 melanoma was 89.1%; in the assay on LOX IMVI melanoma, 94.4%; in the assay on SK-MEL-28 melanoma it was 105%; in the assay on SK-MEL-2 melanoma, 102%; in the assay on EKVX NSCLC, 78.6%; in the assay on UO-31 renal, 77.4%. The growth was 113% with TK-10 renal; 92.7% with ACHN renal; 81.9% in the assay with CAKI-1 renal; 102% in the assay on A498 renal; 101% in the assay on CCRF-CEM leukemia; 100% in the assay with MOLT-4 leukemia.
As to `COc1ccc(/C=C2\COc3ccc(O)cc3C2=O)cc1OC`, the growth was 71.3% with HCT-15 colon; 19.9% in the assay with HT29 colon; 91.3% with SNB-75 CNS; 59.5% in the assay with SNB-19 CNS; 40.8% with U251 CNS; 64.3% with PC-3 prostate. Further, the growth in the assay with UACC-62 melanoma is 77.1%; in the assay on LOX IMVI melanoma, 11.6%; in the assay with SK-MEL-28 melanoma, 97.3%; in the assay with SK-MEL-2 melanoma, 97.1%; with EKVX NSCLC it was 96.3%; with SN12C renal, 59.3%. For the same compound, the growth is 66.6% with UO-31 renal; 93.1% with TK-10 renal; 73% in the assay with ACHN renal; 62.3% with CAKI-1 renal; 90.6% with A498 renal; 3.05% (active) with CCRF-CEM leukemia. Further, the growth in the assay on MOLT-4 leukemia is 48%.
In the case of `O=c1[nH]c(=O)n(C2CC(O)C(CO)O2)cc1CO` (centres undefined), the growth with HCT-15 colon is 98.7%; in the assay with HT29 colon it was 105%; in the assay with SNB-75 CNS, 84.3%; in the assay with SNB-19 CNS, 30.2%; in the assay with U251 CNS, 2.98% (active); in the assay with SK-MEL-5 melanoma it was 108%. Moreover, the growth in the assay with LOX IMVI melanoma was 96.1%; in the assay on SK-MEL-28 melanoma, 101%; in the assay on SK-MEL-2 melanoma, 53.5%; with EKVX NSCLC it was 98.8%; in the assay on SN12C renal it was 76.2%; in the assay with UO-31 renal, 102%. Further, the growth in the assay on TK-10 renal was 90.5%; in the assay with ACHN renal, 101%; in the assay on CAKI-1 renal, 86.3%; with CCRF-CEM leukemia, 79.8%; in the assay on MOLT-4 leukemia it was 87.7%.
With `O=C(CCc1nc(-c2cccc(Cl)c2)no1)Nc1ccccn1`, the growth is 95.2% in the assay on HCT-15 colon; 106% with HT29 colon; 93.7% in the assay on SNB-75 CNS; 97.6% with SNB-19 CNS; 111% in the assay on U251 CNS; 97.4% in the assay on PC-3 prostate. Further, the growth in the assay on UACC-62 melanoma is 91%; in the assay on LOX IMVI melanoma, 97.3%; in the assay on SK-MEL-28 melanoma it was 99.5%; with SK-MEL-2 melanoma, 105%; in the assay on EKVX NSCLC it was 92.6%; in the assay with SN12C renal, 94.9%. For the same compound, the growth in the assay with UO-31 renal is 88.1%; in the assay on ACHN renal, 101%; in the assay on CAKI-1 renal, 89.4%; with A498 renal it was 92.5%; with CCRF-CEM leukemia, 95%; in the assay with MOLT-4 leukemia, 96.8%.
Consider `CC(C)(C)OC(=O)N1Cc2cc3ccccc3nc2C1CO` (centres undefined), for which the growth with HCT-15 colon is 118%; in the assay on HT29 colon, 101%; in the assay on SNB-75 CNS, 76.8%; in the assay on SNB-19 CNS, 111%; in the assay with U251 CNS it was 103%; with SK-MEL-5 melanoma it was 96.9%. Further, the growth in the assay with UACC-62 melanoma is 100%; in the assay with LOX IMVI melanoma, 101%; in the assay with SK-MEL-28 melanoma, 101%; in the assay on EKVX NSCLC it was 92.9%; in the assay on SN12C renal, 98.9%; with UO-31 renal, 87%. The growth was 106% in the assay with TK-10 renal; 111% in the assay on ACHN renal; 53.2% in the assay on CAKI-1 renal; 97.1% in the assay with A498 renal; 128% in the assay on MOLT-4 leukemia.
Turning to `COc1cc(/C=C/C(=O)c2ccc(Nc3nc(Nc4ccccc4)nc(Nc4ccc(Cl)cc4)n3)cc2)cc(OC)c1OC`, the growth is 55.8% with HCT-15 colon; 46.8% in the assay with HT29 colon; 57.5% with SNB-75 CNS; 92.8% with SNB-19 CNS; 37.4% with U251 CNS; 39% in the assay on SK-MEL-5 melanoma. The growth was 59.8% with UACC-62 melanoma; 66.5% in the assay on LOX IMVI melanoma; 39.9% in the assay on SK-MEL-28 melanoma; 82% in the assay on SK-MEL-2 melanoma; 52.8% in the assay on EKVX NSCLC; 69% with SN12C renal. Further, the growth is 50.6% in the assay on UO-31 renal; 74.7% in the assay on TK-10 renal; 66.1% in the assay on ACHN renal; 66.4% in the assay on CAKI-1 renal; 18.5% in the assay with CCRF-CEM leukemia; 25.5% in the assay on MOLT-4 leukemia.
